Screens (PubChem BioAssay)
HGIII-sPLA2 inh: Inhibits HGIII-sPLA2 liposome hydrolysis, primary screen; Q9NZ20; QFRET BODIPY PC-A2 liposome hydrolysis, fluorescence; inhibition, % at 12.2 µM; 0.56% of 370,000 active;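 active = inhibition above mean plus 3 SD of compounds lying within the high and low control bounds, cut at about 19% in these data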;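 also: 0% = median of test compound wells and 100% = no enzyme DMSO wells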
Target sequence (Q9NZ20 whole entry, looked up): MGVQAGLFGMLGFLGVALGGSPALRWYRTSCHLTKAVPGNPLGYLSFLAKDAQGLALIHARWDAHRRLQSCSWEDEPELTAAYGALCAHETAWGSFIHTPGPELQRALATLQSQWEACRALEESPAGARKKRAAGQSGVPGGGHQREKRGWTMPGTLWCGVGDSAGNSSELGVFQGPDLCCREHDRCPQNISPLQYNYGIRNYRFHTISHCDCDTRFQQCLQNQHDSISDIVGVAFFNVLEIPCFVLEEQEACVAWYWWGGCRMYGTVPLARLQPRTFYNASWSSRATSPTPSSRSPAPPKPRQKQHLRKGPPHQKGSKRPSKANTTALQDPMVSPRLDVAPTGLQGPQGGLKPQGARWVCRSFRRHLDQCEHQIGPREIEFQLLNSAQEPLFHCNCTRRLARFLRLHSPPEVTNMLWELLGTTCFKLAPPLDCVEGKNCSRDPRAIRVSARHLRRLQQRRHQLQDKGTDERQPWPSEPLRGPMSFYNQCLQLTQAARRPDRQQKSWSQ
rCAG binder-1: molecules binding r(CAG) RNA repeats; r(CAG) RNA repeat, TO-PRO-1 dye displacement fluorescence; inhibition, % at 3 µM; 1.3% of 370,000 active;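 active = inhibition above the plate cutoff, the mean of all test compounds on that plate plus 3 SD, cut at about 35% in these data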;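 also: 0% = DMSO alone and 100% = 100 µM mitoxantrone as full dye displacement; higher means more dye released from RNA so lower well fluorescence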
MsrA inhibitor: inhibits bovine methionine sulfoxide reductase A; 0.75% of 360,000 active; inhibition, % at 15.5 µM; AID 651718; purified bovine MsrA, absorbance read-out; in the data active = inhibition above about 4.5%;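 also: 0% = vehicle wells with enzyme and 100% = reference inhibitor wells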
bovine MsrA act: activates bovine MsrA enzyme | activation, % at 10.6 µM | 0.3% of 360,000 active | purified bovine MsrA, absorbance read-out; in the data active = activation above about 7.5%;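 also: 0% = vehicle and 100% = reference activator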
PG9 binder: PG9 antibody binding by small molecule; TR-FRET gp120-PG9 antibody binding; AID 624416; 0.43% of 360,000 active; inhibition, % at 6.7 µM; in the data active = inhibition above about 8.5%
rCAG binder conf: r(CAG) RNA repeat binding, confirmation; shares compounds with rCAG binder-1; TO-PRO-1 dye displacement fluorescence; 70% of 4,300 active; AID 652065; inhibition, % at 3 µM;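 active = inhibition above a per-plate cutoff, the mean inhibition of sample wells plus 3 SD, cut at about 35% in these data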;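 also: loss of TO-PRO-1 fluorescence as compound displaces dye from 1x1 AA loop RNA; 0% = DMSO only wells and 100% = 100 µM mitoxantrone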
DNA CAG counter: counter-screen for rCAG RNA binders: DNA CAG dye complex inhibitors. shares compounds with rCAG binder-1. 94% of 4,300 active. d(CAG) DNA oligo TO-PRO-1 dye displacement, fluorescence. inhibition, % at 3 µM;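 active = inhibition above its plate's cutoff, the mean test-well inhibition plus 3 SD, cut at about 4.8% in these data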;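 also: 0% = DNA dye mix with DMSO and 100% = 100 µM mitoxantrone; hits displace the dye from DNA and so lower well fluorescence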
dCAG dye DR: counter-screen for rCAG binders: inhibitors of DNA CAG TO-PRO-1 complex; 20% of 250 active; shares compounds with rCAG binder-1; DNA CAG/GTC duplex TO-PRO-1 dye displacement fluorescence; IC50, µM; in the data active = IC50 below about 10 µM
dCAG DNA bind: DNA CAG dye complex inhibition, late stage dose response; shares compounds with rCAG binder-1; d(CAG) DNA duplex TO-PRO-1 dye displacement, fluorescence; 80% of 30 active; IC50, µM; AID 720649
rCAG binder-2: r(CAG) repeat RNA binding, TO-PRO-1 displacement; 100% of 30 active; AID 720651; shares compounds with rCAG binder-1; IC50, µM; r(CAG) RNA TO-PRO-1 dye displacement, fluorescence
* = called active by the depositor. Most compounds without a hit are left out; they make up all but 3.2% or so of the library. Unless noted, no rule for the calls is given here.

Results for CN(C)CCCn1c(SCC(=O)Nc2nc(-c3cccc(Br)c3)cs2)nc2ccccc2c1=O ?
HGIII-sPLA2 inh: 4; rCAG binder-1: 14; MsrA inhibitor: -1; bovine MsrA act: -2; PG9 binder: -1

Results for COC(=O)CSc1nnc(-c2ccc(NS(=O)(=O)c3ccc(Cl)s3)cc2)o1 ?
HGIII-sPLA2 inh: -30; rCAG binder-1: 39*; rCAG binder conf: 29; DNA CAG counter: 5.8*

What do the screens show for `O=C1/C(=C/c2ccncc2)SC(=S)N1Cc1ccccc1`?
HGIII-sPLA2 inh: -17; rCAG binder-1: 5; MsrA inhibitor: 0; bovine MsrA act: -5; PG9 binder: -1

How did Cc1ccc2oc(=O)c3cnn(CC(=O)N4CCN(c5cccc(C(F)(F)F)c5)CC4)c3c2c1 do in these assays?
HGIII-sPLA2 inh: 3; rCAG binder-1: 4

Results for COC(=O)C1CN(C2CCCC2)CCS(=O)(=O)N1Cc1ccc(OC)cc1 (stereo not given) ?
HGIII-sPLA2 inh: -2; rCAG binder-1: 2

What do the screens show for `O=[N+]([O-])c1ccccc1S(=O)(=O)Nc1nc2ccccc2s1`?
HGIII-sPLA2 inh: -6; rCAG binder-1: 10; MsrA inhibitor: 1; bovine MsrA act: -4; PG9 binder: 0

What do the screens show for `COC(=O)C1CN(Cc2ccc(Cl)cc2)CCS(=O)(=O)N1Cc1cn(Cc2ccccc2)nn1` (stereo not given)?
HGIII-sPLA2 inh: -6; rCAG binder-1: 3

How did CCCCCCc1c(C)c2ccc(OCC(=O)N[C@@H](Cc3ccccc3)C(=O)O)cc2oc1=O do in these assays?
HGIII-sPLA2 inh: -51; rCAG binder-1: 46*; MsrA inhibitor: 1; bovine MsrA act: -2; PG9 binder: 0; rCAG binder conf: 76*; DNA CAG counter: 31*; dCAG dye DR: inactive

How did O=C(Nc1cccc(Br)c1)c1ccc2nc(N3C(=O)CCC3=O)sc2c1 do in these assays?
HGIII-sPLA2 inh: -20; rCAG binder-1: 44*; MsrA inhibitor: 0; bovine MsrA act: -3; PG9 binder: 1; rCAG binder conf: 27; DNA CAG counter: 9.7*

What do the screens show for `CCn1c2ccccc2c2cc(C=NNC(=O)c3cc(-c4ccc(OC)cc4)n[nH]3)ccc21`?
HGIII-sPLA2 inh: -5; rCAG binder-1: 19

Results for O=C(CSc1nc2ccccc2nc1N1CCOCC1)NCc1ccc(Cl)cc1Cl ?
HGIII-sPLA2 inh: -1; rCAG binder-1: 2

What do the screens show for `O=C(O)/C(=C\c1ccc(Br)cc1)c1ccc(S(=O)(=O)N2CCCCC2)s1`?
HGIII-sPLA2 inh: -21; rCAG binder-1: 47*; MsrA inhibitor: 2; bovine MsrA act: -5; PG9 binder: 0; rCAG binder conf: 67*; DNA CAG counter: 25*; dCAG dye DR: inactive; dCAG DNA bind: 8.3*; rCAG binder-2: 2.8*

How did COc1nccnc1NS(=O)(=O)c1ccc(NS(=O)(=O)c2ccc(NC(C)=O)cc2)cc1 do in these assays?
HGIII-sPLA2 inh: 1; rCAG binder-1: 4; MsrA inhibitor: 1; bovine MsrA act: 0; PG9 binder: -1

How did CCC(Oc1ccccc1)C(=O)Nc1ccc(S(=O)(=O)Nc2cnc3ccccc3n2)cc1 (stereo not given) do in these assays?
HGIII-sPLA2 inh: -58; rCAG binder-1: 58*; MsrA inhibitor: 0; bovine MsrA act: -3; PG9 binder: 2; rCAG binder conf: 46*; DNA CAG counter: 13*

Results for O=C(O)CCCCCn1c(O)c(C=C2N=c3ccccc3=N2)sc1=S ?
HGIII-sPLA2 inh: -12; rCAG binder-1: 83*; MsrA inhibitor: 3; bovine MsrA act: -1; PG9 binder: 0; rCAG binder conf: 65*; DNA CAG counter: 29*; dCAG dye DR: inactive; dCAG DNA bind: 2.4*; rCAG binder-2: 0.98*

What do the screens show for `Cc1ccc(C(=O)O)cc1-c1ccc(/C=C2\SC(=O)N(CC(=O)Nc3ccccc3)C2=O)o1`?
HGIII-sPLA2 inh: -11; rCAG binder-1: 42*; MsrA inhibitor: -1; bovine MsrA act: -3; PG9 binder: -2; rCAG binder conf: 89*; DNA CAG counter: 66*

Results for O=C(NCc1ccccc1)[C@@H]1CCCN1C(=O)[C@H]1CCCN1C(=O)c1ccc(F)c(C(F)(F)F)c1 ?
HGIII-sPLA2 inh: 5; rCAG binder-1: 1; MsrA inhibitor: 0; PG9 binder: 0

Results for Cc1ccc(Sc2ccc(S(=O)(=O)Nc3ccc(CC(=O)O)cc3)cc2)cc1C ?
HGIII-sPLA2 inh: -46; rCAG binder-1: 52*; MsrA inhibitor: 0; bovine MsrA act: -2; PG9 binder: 3; rCAG binder conf: 44*; DNA CAG counter: 14*

What do the screens show for `O=C(N/N=C/C=C/c1cccc([N+](=O)[O-])c1)c1ccncc1`?
HGIII-sPLA2 inh: 3; rCAG binder-1: -1; MsrA inhibitor: -2; bovine MsrA act: -3; PG9 binder: -2

Results for FC(F)(F)c1cccc(N2CCN(C(=S)Nc3nccc4ccccc34)CC2)c1 ?
HGIII-sPLA2 inh: 10

How did Cc1nc(NS(=O)(=O)c2ccccc2)sc1C(=O)N/N=C/c1ccccc1 do in these assays?
HGIII-sPLA2 inh: -11; rCAG binder-1: 69*; MsrA inhibitor: 2; bovine MsrA act: -4; PG9 binder: 0; rCAG binder conf: 43*; DNA CAG counter: 11*

What do the screens show for `S=c1[nH]nc(-c2cccs2)n1/N=C/c1c(Cl)cccc1Cl`?
HGIII-sPLA2 inh: -16; rCAG binder-1: 50*; MsrA inhibitor: 3; bovine MsrA act: 0; PG9 binder: 1; rCAG binder conf: 44*; DNA CAG counter: 10*

Results for Cc1ccccc1NC(=O)N(C)[C@H]1C[C@H]2c3[nH]c4c(-c5ccc6c(c5)OCO6)cccc4c3CCN2C[C@H]1[C@H](C)O ?
HGIII-sPLA2 inh: 0; rCAG binder-1: 14

Results for O=C(O)c1cccc(N2C(=O)/C(=C/c3ccc(SCc4ccc(Cl)cc4)o3)SC2=S)c1 ?
HGIII-sPLA2 inh: -16; rCAG binder-1: 67*; MsrA inhibitor: -1; bovine MsrA act: -5; PG9 binder: -2; rCAG binder conf: 88*; DNA CAG counter: 61*
